# Many of the other results were omitted from the sample, so hits are more common in it than they were.
# TbPYK inhibitor = T. brucei pyruvate kinase inhibition. 410,000 compounds, 0.12% hits. Potency, µM (series often up to 76.8 µM), without a hit: top-dose activity, negative = inhibition, most hits filed as inhibitors. Q57TT1. TbPYK enzyme, Kinase-Glo Plus ATP luminescence, 45 min; also: potency is read from the fitted curve at half-maximal effect; % is scaled to controls: 0 for no effect and ±100 for the full control effect; nearly all actives have a fitted effect of over 50% in size
#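 In this concentration-response screen, enzyme-free wells defined baseline while DMSO plates tracked drift. Each reaction combined TbPYK, substrate, compound and 130 uM ADP for 45 min at room temperature. Kinase-Glo Plus luminescence gave the signal.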
# Giardia FBPA inh = blocks Giardia fructose-bisphosphate aldolase activity; A8B2U2; Potency, µM (highest dose often 59.6 µM), for inactives: at the highest dose activity, negative = inhibition, hits mostly inhibitors; 290,000 compounds, 0.71% hits; purified Giardia FBPA; also: potency is read from the fitted curve at half-maximal effect; % is scaled to controls: 0 for no effect and ±100 for the full control effect; nearly all actives have a fitted effect of over 55% in size
#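 40 nM FBPA preincubated 10 min at RT with compound (up to 57.5 uM final), then substrate plus GAPDH/TPI/NAD/arsenate coupling and diaphorase/resazurin added. Fluorescence read after 20 min at RT, 525/598 nm.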
# LmPK inhibitor = inhibitors of Leishmania mexicana pyruvate kinase. Q27686. purified LmPK, Kinase-Glo ATP luminescence, 1 h. Potency, µM (series often up to 57.5 µM), for the others: top-dose activity change, negative = inhibition, usual class: inhibitors. 290,000 compounds, 0.37% hits; also: potency is read from the fitted curve at half-maximal effect; % is scaled to controls: 0 for no effect and ±100 for the full control effect
# Target sequence (Q27686 whole entry, looked up): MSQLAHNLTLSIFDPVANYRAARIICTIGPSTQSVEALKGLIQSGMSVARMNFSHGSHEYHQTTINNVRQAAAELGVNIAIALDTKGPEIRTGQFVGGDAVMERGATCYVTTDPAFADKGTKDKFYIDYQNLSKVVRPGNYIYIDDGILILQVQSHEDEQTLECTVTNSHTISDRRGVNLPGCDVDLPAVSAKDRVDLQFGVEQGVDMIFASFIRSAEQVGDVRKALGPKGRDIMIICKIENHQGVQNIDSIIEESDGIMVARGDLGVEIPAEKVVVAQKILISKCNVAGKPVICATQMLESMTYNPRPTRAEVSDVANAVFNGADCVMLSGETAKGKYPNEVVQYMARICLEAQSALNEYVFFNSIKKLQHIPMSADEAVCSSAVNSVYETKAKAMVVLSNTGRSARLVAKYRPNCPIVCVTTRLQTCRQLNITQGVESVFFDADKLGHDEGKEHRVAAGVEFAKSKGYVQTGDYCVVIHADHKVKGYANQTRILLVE
#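 Screened at intermediate enzyme activity to detect both inhibitors and activators: LmPK at 0.1 nM, with a 0.5 nM enzyme column as activation reference. PEP 0.5 mM, ADP 0.1 mM; ATP detected by luminescence after 1 h.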
# Cycloheximide cs = affects cycloheximide protein synthesis inhibition readout, counter-screen; cell reporter, cycloheximide protein synthesis inhibition counterscreen; max response, %; 300,000 compounds, 12% hits; AID 2314; in the data active = max response mostly above about 13%, no sharp cut-off; inactive = mostly below about 14%; also: read at 38.3 µM for the half of the compounds with a filed dose; 0% is about no effect
# Shiga toxin inh = inhibitors of Shiga toxin in Vero cells | inhibition, % at 38.7 µM | 290,000 compounds, 9.2% hits | Vero cells, Shiga toxin protein synthesis inhibition reporter; in the data active = inhibition mostly above about 28%, no sharp cut-off; inactive = mostly below about 43%; also: 0% is about no effect
# RE007 growth inh = less growth of the S. pombe RE007 Vpr strain | S. pombe RE007 Vpr strain, BacTiter-Glo ATP luminescence, 24 h | Potency, µM (series often up to 92.2 µM), inactives show at the top dose activity change, negative = less growth, usual class: inhibitors | 360,000 compounds, 0.21% hits; active = well fitted falling curve with a large enough effect; inconclusive = small, poorly fitted or top-dose-only effect; inactive = no such curve, though single readings can be large or run the other way; also: potency is read from the fitted curve at half-maximal effect; % is scaled to controls: 0 for no effect and ±100 for the full control effect; nearly all actives have a fitted effect of over 50% in size
#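 Fission yeast strain RE007, carrying one chromosomally integrated HIV-1 vpr copy, was seeded at OD 0.01 in PMG+AL medium with 23 nL pinned compound. After 24 h at 30 °C and 99% humidity, viability was read by BacTiter-Glo luminescence.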
# Numbers without * were called inactive; i = inactive; ? = inconclusive; · = no result given; ! = a repeat was not active; [ ] = another dose, or the depositor's remark. Unless noted, calls follow the shape of the dose curve; as a rule, active = well fitted curve in the direction sought with a large enough effect; inconclusive = small, poorly fitted or top-dose-only effect, or another doubt; inactive = no such curve, though single readings can be large; an effect the other way counts as inactive or inconclusive.
SMILES,TbPYK inhibitor,Giardia FBPA inh,LmPK inhibitor,Cycloheximide cs,Shiga toxin inh,RE007 growth inh
Cc1ccc(C(O)c2ncc(-c3ccccc3C(F)(F)F)[nH]2)cc1F (centres undefined),-3%,·,·,·,·,1%[18.4 µM]
O=C(O)c1ccc(-c2ccccc2C(F)(F)F)s1,·,19%[89.2 µM],·,9,i,·
FC(F)(F)c1ccccc1NC(=S)N/N=C1\CC2CC=CC12 (centres undefined),-15%,-19%,1%,23*,77*,11%
Nc1nonc1-c1noc(CCCN2C(=O)c3ccccc3C2=O)n1,2%,6%,0%,112*,98*,-1%
COc1cc(OC)c(C(=O)Nc2cccc3ccccc23)cc1OC,1%,7%,12%,21*,·,2%
Cc1cccc(-n2ncc3c(NCc4ccco4)ncnc32)c1,-3%,-8%,2%,35*,64*,-12%
COc1ccc(S(=O)(=O)N2CCN(CC(=O)N3CCc4ccccc4C3)CC2)cc1OC,-2%,·,·,·,·,10%
Cc1cc(S(=O)(=O)N2CCCCC2)ccc1OCC(=O)N1CCCC1,3%,-3%,1%,-4,7,-16%
Cc1ccc(-c2cc(-c3c(C)nn(C)c(=O)c3N)[nH]n2)cc1,0%,0%,-4%,26*,30,18%
CCN(CC)C(=O)CSc1nc(N)c(C#N)c(-c2cccs2)c1C#N,-9%,4%,6%,-4,-8,16%
Cc1ccc(NC(=O)CCc2nnc3n(CC(C)C)c(=O)c4ccccc4n23)cc1C,6%,·,·,·,·,·
Cc1nc(C)c(-c2csc(NCc3ccco3)n2)s1,0%,1%,-1%,30*,159,-27%
COC(=O)c1sccc1NC(=O)c1cc2c(s1)CCCC2,-3%,-7%,-7%,13*,-10,-5%
O=C(CCC(=O)N(CC(=O)NC1CCCCC1)c1ccc2c(c1)OCCO2)Nc1ccccn1,·,2%,0%,21*,15,·
O=S(=O)(c1ccc(Cl)cc1)c1nc(-c2ccccc2Br)oc1N1CCOCC1,0%,·,·,·,·,·
CCOC(=O)c1ccc(NCCc2ccc(OC)c(OC)c2)c(N)c1,-5%,0%,-2%,10,15,24%
CCCN1Cc2cccc(C(=O)Nc3cccc(C(=O)OCC)c3)c2C1=O,-3%,·,·,·,·,·
CCOc1ccc(C(=O)Nc2ccc3[nH]ncc3c2)cc1,8%,3%,-5%,19*,32,2%
COc1ccc(/C=N/Nc2cc(OC)ncn2)cc1,-17%,0%,?,25*,97*,-5%
O=C(CCc1nnc(C2CCCCC2)o1)N1CCN(C2CCCCC2)CC1,-2%,3%,-10%,-2,-5,2%
CCN1C(=O)[C@H]2[C@@H](c3ccc(-c4ccc(OC)cc4)cc3)N[C@@](CC(C)C)(C(=O)OC)[C@H]2C1=O,3%,·,·,·,·,-16%
O=C(NCc1nc(-c2ccccc2)no1)c1cccs1,1%,3%,0%,7,29,-5%
COc1ccc(-c2nc(-c3cccnc3)no2)cc1,-3%,3%,-15%,45*,59*,-10%
COc1ccc(/C=N/NC2=NCCCCC2)c(OC)c1,-9%,-3%,1%,8,39,-12%
COc1ccc(S(=O)(=O)N2Cc3ccccc3CC2C(=O)Nc2nccs2)cc1 (centres undefined),3%,-7%,1%,29*,75*,-8%
SMILES,TbPYK inhibitor,Giardia FBPA inh,LmPK inhibitor,Cycloheximide cs,Shiga toxin inh,RE007 growth inh
O=C(Nc1cccc([N+](=O)[O-])c1)c1ccc2ccccc2c1O,-2%,-9%,4%,37*,38,-14%
O=C(Cc1cccs1)N/N=C\c1ccc(O)cc1,4%,3%,2%,32*,51*,8%
Cc1cccc(-c2nnn3c2nc(NCc2ccccc2)c2ccccc23)c1,-1%,·,·,·,·,·
CCOc1ccc(OCc2ccc(C(=O)Nc3cccnc3)o2)cc1,-6%,·,3%,31*,158*,10%
CC(NS(=O)(=O)c1ccc(Cl)c(Cl)c1)C(=O)OCC(=O)Nc1ccc2c(c1)OCO2 (centres undefined),-6%,-5%,0%,-2,20,-16%
Nc1cc(C(=O)O)ccc1N1CCCCC1,-4%,-21%,8%,-3,3,5%
CC(C)(C)c1ccc(C(=O)c2c[nH]c(C(=O)NCC3CCCO3)c2)cc1 (centres undefined),1%,-15%,8%,22*,22,-17%
CCCCOC(=O)Nc1ccc(N2CCOCC2)cc1,8%,-6%,-2%,29*,80*,-12%
COc1ccccc1-c1ccc(SCC(=O)NCc2ccc3c(c2)OCO3)nn1,1%,?,1%,-6,3,-11%
O=C(Oc1ccc2c(c1)OCC2=O)c1ccc(Cl)cc1,5%,3%,1%,22,50*,-13%
CCC(C)C(NC(=O)c1ccccc1NC(=O)c1ccc(C)cc1)C(=O)O (centres undefined),-7%,-28%,5%,55*,94*,18%
Cc1cc2nc(-c3ccccc3)cc(=O)n2[nH]1,-7%,?,-1%,21,31,-6%
O=C(CSc1nnc2ccccn12)NCc1cccs1,6%,-3%,11%,21*,52*,-3%
COc1ccccc1Oc1ccc(NC(=O)c2ccccc2)cc1,1%,2%,5%,28*,47,-9%
Cc1cc(CN(C)C(=O)c2cc(COc3ccc4ncccc4c3)on2)on1,-1%,-2%,1%,6,3,12%
COC(=O)Cc1c(C)c2ccc(OC3CCCCC3=O)cc2oc1=O (centres undefined),-10%,-2%,4%,39*,30*,9%
NNC(=S)NC1CCCCC1,-1%,?,-4%,13*,43*,3%
C[C@H](CO)N1C[C@H](C)[C@H](CN(C)Cc2cccc(O)c2)OCc2ccccc2-c2c(n(C)c3ccccc23)C1=O,-2%,·,·,·,·,2%
COc1cccc(C2=NOC(C(=O)Nc3ccc(C(C)=O)cc3)C2)c1 (centres undefined),-3%,5%,1%,48*,53*,1%
CC(C)CCNC(=O)c1cccc(-n2cnc3cccnc32)c1,-3%[15.4 µM],·,·,·,·,·
COc1cc(/C=C(\C#N)c2nc3ccc(C)cc3[nH]2)ccc1OC(C)C,9%,·,·,·,·,·
CCN1CCN(Cc2ccc(NC(=O)Nc3cccs3)cc2)CC1,-3%,-2%,-2%,41*,40*,-11%
CNc1cnn(-c2ccccc2)c(=O)c1Cl,-25%,0%,-4%,-3,37,-15%
CC[C@H](C)[C@H](NC(=O)[C@H](Cc1ccc(O)cc1)NC(=O)[C@H](CCCNC(=N)N)NC(=O)[C@H](CCCNC(=N)N)NC(=O)[C@H](CC(C)C)NC(=O)[C@H](CCC(N)=O)NC(=O)[C@@H](NC(=O)[C@H](CCC(=O)O)NC(=O)[C@H](Cc1ccc(O)cc1)NC(=O)[C@H](CCC(N)=O)NC(=O)[C@H](C)NC(=O)[C@H](CCCNC(=N)N)NC(=O)[C@H](CCC(N)=O)NC(=O)[C@H](CCC(=O)O)NC(=O)[C@H](Cc1cnc[nH]1)NC(=O)[C@@H](NC(=O)[C@H](C)NC(=O)[C@H](Cc1ccc(O)cc1)NC(=O)[C@H](CC(=O)O)NC(=O)CNC(=O)[C@@H]1CCCN1C(=O)[C@H](Cc1ccc(O)cc1)NC(=O)[C@H](CCSC)NC(=O)[C@@H]1CCCN1C(=O)[C@H](CCC(=O)O)NC(=O)[C@H](CC(C)C)NC(=O)[C@@H]1CCCN1C(=O)[C@H](C)N)[C@@H](C)O)[C@@H](C)O)C(=O)N[C@@H](CC(N)=O)C(=O)N[C@H](C(=O)N[C@@H](CC(C)C)C(=O)N[C@H](C(=O)N[C@@H](CCCNC(=N)N)C(=O)N1CCC[C@H]1C(=O)N[C@@H](CCCNC(=N)N)C(=O)N[C@@H](Cc1ccc(O)cc1)C(N)=O)[C@@H](C)O)[C@@H](C)O,·,-1%,·,-6,-1,·
COc1ccc(Nc2ncnc3c2nc2n3CCCC2)cc1Cl,-13%,·,·,·,·,·
Cc1ccc(Cl)cc1NC(=O)Cn1cc(S(=O)(=O)Cc2ccccc2Cl)c2ccccc21,3%[15.4 µM],·,·,·,·,·
O=C(Nc1ccc(NC(=O)c2cccs2)cc1Cl)c1ccco1,-5%,-4%,7%[11.5 µM],38*,96*,9%
Cc1ccc(C)c(-n2c(-c3cccnc3)n[nH]c2=S)c1,?,?,-28%,-2,-8,9%

# Source: PubChem
